{
  "source": "PubChem BioAssay (NCI)",
  "note": "This is part of a sample that, as a whole, favours compounds with a hit. Of some 83,000 tested, about 20% had one in any assay.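 48-hour exposure, single concentration, 96-well plates; percent growth endpoint where 0 means no net growth. Active: below 10.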 Values without a mark were called inactive. Activity calls are given as the source filed them.",
  "data": [
    {"tested_on": "HL-60(TB) leukemia", "experiment": "NCI-60 one-dose screen, 48 h (100 = growth as untreated, 0 = no growth, -100 = all killed)", "details": "10 µM unless noted", "values": [
      {"smiles": "COc1cc(C2c3cc4c(cc3C(OC(=O)C[n+]3ccccc3)C3COC(=O)C23)OCO4)cc(OC)c1OC", "note": "(centres undefined)", "growth": "-32.5% (active)"},
      {"smiles": "O=C(O)CCCCCCCCCCN1C(=O)/C(=C2/C(=O)N(CC(=O)O)c3ccc(Br)cc32)SC1=S", "growth": "9.25% (active)"},
      {"smiles": "Cc1cc(N2CCOCC2)nc(N(CCCNc2ccnc3cc(Cl)ccc23)Cc2ccco2)n1", "growth": "-26.3% (active)"},
      {"smiles": "O=C(/C=C/c1ccc(Cl)cc1)c1ccc(Cl)cc1", "growth": "69.2%"},
      {"smiles": "O=Cc1ncc(-c2ccc(C(F)(F)F)cc2)c(NC2CCCCCC2)n1", "growth": "-50.6% [100 µM] (active)"},
      {"smiles": "Cc1c(Cl)cccc1NC(=O)c1sc2nc3c(cc2c1N)C(=O)CCC3", "growth": "-1.76% (active)"},
      {"smiles": "Nc1nc2c(c(=O)[nH]1)C(c1ccc3c(c1)OCO3)C=C(C(=O)O)N2", "note": "(centres undefined)", "growth": "111%"},
      {"smiles": "Cc1ccc2sc3c(NCCN)nc4ccccc4c3c(=O)c2c1", "growth": "53.3%"},
      {"smiles": "CC1=NN2C(=NC3=C(CCC/C3=C\\c3ccc(Cl)cc3)C2c2ccc(Cl)cc2)S1", "note": "(centres undefined)", "growth": "63.2%"},
      {"smiles": "C=C(CNCCc1ccc(O)cc1)[C@@H]1CC[C@]2(CO)CC[C@]3(C)[C@H](CC[C@@H]4[C@@]5(C)CCC(N)C(C)(C)[C@@H]5CC[C@]43C)[C@@H]12", "note": "(some centres undefined)", "growth": "-47% (active)"},
      {"smiles": "O=C(O)c1ccc(NC(=O)c2ccc(-c3cccc([N+](=O)[O-])c3)o2)cc1", "growth": "105%"},
      {"smiles": "C=CC(=O)Nc1cccc(Nc2nc(SC)nc(-c3cccc([N+](=O)[O-])c3)c2C#N)c1", "growth": "63.4%"},
      {"smiles": "CC1(C)NCCC[C@]2(C)[C@H]3CC=C4[C@@H]5C[C@](C)(COC(=O)c6ccccc6C(=O)O)CC[C@]5(C)CC[C@@]4(C)[C@]3(C)CC[C@@H]12", "growth": "65.3%"},
      {"smiles": "CCOC(=O)c1sc2nc(-c3cccc(O)c3)nc(N3CCOCC3)c2c1C", "growth": "78.3%"},
      {"smiles": "C/C(=C(/c1ccc(O)cc1)c1ccc(OCCN(C)C)cc1)c1ccccc1", "growth": "76%"},
      {"smiles": "N#Cc1c(-c2cccc([N+](=O)[O-])c2)cc(-c2ccc(Nc3nc(Nc4ccc(F)cc4)nc(Nc4ccc(F)cc4)n3)cc2)nc1N", "growth": "28.1%"},
      {"smiles": "COc1cccc(-c2nc3sccn3c2-c2ccnc(NCCN3CCCN(C)S3(=O)=O)n2)c1", "growth": "105%"},
      {"smiles": "CN1C(=O)C(=Cc2cn(Cc3ccccc3)c3ccc(Br)cc23)C(=O)N(C)C1=O", "growth": "73.3%"},
      {"smiles": "O=c1[nH]c(N2CCOCC2)nc2scc(-c3ccccc3)c12", "growth": "103%"},
      {"smiles": "CNCCCOc1c(Br)cc(CCNC(=O)/C(Cc2ccc(OC)c(Br)c2)=N/O)cc1Br", "growth": "21.3%"},
      {"smiles": "COc1ccc(C/C(C)=C(\\c2ccc(OCCN3CCCCCC3)cc2)c2ccc(OC(=O)C3CCCCC3)cc2)cc1", "growth": "17.1%"},
      {"smiles": "CCCCCCCC/C=C/CCCCCCCC1=NCC[N+]1(CCO)CCO", "growth": "31.7%"},
      {"smiles": "COc1ccc(-c2cc(-c3ccc(Cl)cc3)nc(NCCCCNc3ccnc4cc(Cl)ccc34)n2)cc1", "growth": "16.7%"},
      {"smiles": "O=C(c1ccc(OCCN2CCCCC2)cc1)c1c(-c2ccc(O)cc2)sc2cc(O)ccc12", "growth": "76.8%"},
      {"smiles": "COc1cc(CN(c2ccc(C)cc2)C2OC(=O)c3ccccc32)cc(OC)c1OC", "note": "(centres undefined)", "growth": "-30.4% (active)"},
      {"smiles": "CC(C(C(=O)N1CCCCC1)N1CCCCC1)N1CCCCC1", "note": "(centres undefined)", "growth": "104%"},
      {"smiles": "Nc1cccc(S(=O)(=O)c2cccc(N)c2)c1", "growth": "-10.6% (active)"},
      {"smiles": "CCOC(=O)c1c(-c2ccc(C)cc2)c(C#N)c(=O)n(-c2cccc(C(F)(F)F)c2)c1N", "growth": "102%"},
      {"smiles": "C=C(C)COC(=O)c1ccccc1C(=O)OCC1(C)CO1", "note": "(centres undefined)", "growth": "133%"},
      {"smiles": "COc1ccc(-c2n[nH]c(=O)c3nc(NC(=S)Nc4ccc(Oc5ccccc5)cc4)sc23)cc1", "growth": "92.9%"},
      {"smiles": "COc1cccc(C(=O)NCCNc2cc(-c3cn(-c4ccccc4)nc3-c3cccc(OC)c3)ccn2)c1", "growth": "41.5%"},
      {"smiles": "NC(=O)NCC1CCCCC1", "growth": "91.3%"},
      {"smiles": "CC(=O)Nc1cc(F)cc(C(F)(F)F)c1Cl", "growth": "100%"},
      {"smiles": "O=[n+]1c2ccccc2n([O-])c2cc(Cl)ccc21", "growth": "-0.993% (active)"},
      {"smiles": "O=S(=O)(Nc1ccccc1Cl)c1ccc(-c2cnc(C3CC3)o2)cc1", "growth": "7.9% (active)"},
      {"smiles": "NC(=O)CCC(C(=O)O)N1C(=O)c2ccc(O)cc2C1=O", "note": "(centres undefined)", "growth": "134%"},
      {"smiles": "COc1cc(OC)c2c(c1Cl)O[C@]1(C2=O)C(OCc2ccccc2)=CC(=O)C[C@H]1C", "growth": "-12% (active)"},
      {"smiles": "CN1CCN(Cc2ccc(NC(=O)c3cncc(C#Cc4cnccc4C#N)c3)cc2C(F)(F)F)CC1", "growth": "24.7%"},
      {"smiles": "Cc1c(C)n(CC(O)CNC2CCCCC2C)c2ccccc12", "note": "(centres undefined)", "growth": "-13.8% (active)"}
    ]}
  ]
}
